Screening results from PubChem.
E coli growth-1 = counter-screen for AddAB inhibitors: E. coli growth inhibition | inhibition, % at 11.9 µM | AID 449728 | E. coli V3065 growth, OD600 absorbance, 18 h | 330,000 compounds, 0.27% hits;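 active means inhibition above the campaign's mean inhibition across all tested compounds plus 3 SD, cut at about 9.9% in these data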;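 further: uninfected addAB+ strain grown without phage in ampicillin broth; 0% = DMSO wells and 100% = ciprofloxacin 0.95 µg/ml wells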
Tat transport = blocks Tat-dependent protein export in E. coli. E. coli MC4100 TorA-mCherry Tat export, fluorescence. inhibition, % at 10 µM. 340,000 compounds, 0.036% hits. AID 488895;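 active means mean replicate inhibition at least 50% and at least half of replicates individually reaching 50%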;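 further: exported cargo escapes ClpAP degradation while cytoplasmic cargo is degraded and loses fluorescence; 0% = median of neutral control wells and 100% = median of NaSCN control wells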
phage Ecoli inh = E. coli growth loss with phage present. growth absorbance. inhibition, % at 11.9 µM. 360,000 compounds, 0.26% hits. AID 651602; in the data active means inhibition above about 11%
AddAB inh = less growth of phage-infected E. coli with AddAB; E. coli expressing H. pylori AddAB, absorbance growth; inhibition, % at 11.9 µM; 330,000 compounds, 0.29% hits; AID 435030; in the data active means inhibition above about 12%;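 further: 0% = vehicle wells of infected cells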
E coli growth-2 = blocks Escherichia coli growth; OD600, 23 h; active compounds read low; OD600 absorbance (concentration not given with the values); 330,000 compounds, 0.21% hits; AID 1053175;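 active means OD600 absorbance below the run mean of sample wells minus 3.6 SD, in any replicate, cut at about 0.56 in these data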
AddAB conf = confirmation screen: growth loss of phage-infected E. coli expressing H. pylori AddAB; shares compounds with AddAB inh; E. coli V3065 expressing H. pylori AddAB, T4 phage, OD; T4 phage with gene 2 nonsense mutations; inhibition, % at 11.9 µM; 880 compounds, 64% hits; AID 488942;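 active means mean inhibition above a set limit taken from the earlier primary screen, cut at about 13% in these data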;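 further: higher means less bacterial growth since AddAB block lets phage replicate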
RecBCD counter = reduces growth of phage-infected RecBCD+ E. coli, AddAB inhibitor counter-screen; inhibition, % at 11.9 µM; 880 compounds, 73% hits; E. coli V66 + mutant T4 phage, OD growth; AID 488955; shares compounds with AddAB inh;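 active means mean inhibition above the mean of solvent-only control wells plus 3 SD, cut at about 4% in these data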;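 further: optical density read after an 18 h incubation at 37 °C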
bact viab count = counter-screen for AddAB inhibitors: inhibitors of bacterial viability; shares compounds with AddAB inh; absorbance (AddAB counterscreen); inhibition, % at 11.9 µM; 880 compounds, 35% hits; AID 488956; in the data active means inhibition above about 25%
RecBCD conf = growth loss of phage-infected V66 E. coli, RecBCD confirmation screen; shares compounds with phage Ecoli inh; E. coli V66 + T4 2- phage, growth OD; inhibition, % at 11.9 µM; 890 compounds, 45% hits;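 active means mean inhibition over triplicates exceeding the hit threshold derived in the original primary screen, cut at about 11% in these data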
Ecoli viability = counter-screen for RecBCD inhibitors: inhibitors of bacterial viability. shares compounds with phage Ecoli inh. inhibition, % at 11.9 µM. 890 compounds, 29% hits. E. coli viability, absorbance (OD) growth. AID 651983; in the data active means inhibition above about 20%;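 further: E. coli strain V66 grown with compound alone and no phage infection; 0% = bacteria with DMSO vehicle only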
AddAB counter = growth loss of phage-infected AddAB E. coli, RecBCD counter-screen | shares compounds with phage Ecoli inh | E. coli expressing H. pylori AddAB + T4 phage, OD growth; gene 2 mutant T4, recBCD-deleted host | inhibition, % at 11.9 µM | 890 compounds, 45% hits | AID 651984;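 active means mean inhibition above the solvent-only control wells' mean plus 3 SD, cut at about 22% in these data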;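 further: higher means less bacterial growth from phage killing when AddAB is blocked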
* marks the source's active call; other numbers are inactive results; . = no result given. Rows were chosen to be rich in hits. Some 0.51% of all compounds tested hit in one or more screens of this group.

SMILES | E coli growth-1 | Tat transport | phage Ecoli inh | AddAB inh | E coli growth-2 | AddAB conf | RecBCD counter | bact viab count | RecBCD conf | Ecoli viability | AddAB counter
COc1c(F)c(F)cc2c(=O)c(C(=O)O)cn(C3CC3)c12 | 98* | 68* | 95* | 98* | 0.05* | 98* | 99* | 102* | 98* | 99* | 98*
NC(=O)NN=Cc1ccccc1OCc1cccc2ccccc12 | . | . | . | . | 0.69 | . | . | . | . | . | .
Clc1ccc(C(Cc2nc3ccccc3[nH]2)=NNc2ccccc2)cc1 | . | . | . | . | 0.66 | . | . | . | . | . | .
O=C(ON=Cc1cccc([N+](=O)[O-])c1)C1CC1 | . | . | . | . | 0.67 | . | . | . | . | . | .
O=C(NNc1cc(Br)c(O)c(Br)c1)c1ccccc1 | 97* | -9 | 78* | 102* | 0.52 | 97* | 50* | 97* | 39* | 50* | 101*
O=C(CNC(=O)c1ccccc1)N/N=C/c1ccc([N+](=O)[O-])o1 | 23* | 0 | 20* | 28* | . | 98* | 10* | 29* | 15* | 13 | 82*
CN(C)c1ccc(O)c2c1CC1CC3C(N(C)C)C(=O)C(C(N)=O)=C(O)[C@@]3(O)C(=O)C1=C2O (stereo not given in full) | 101* | 150* | 99* | 99* | 0.069* | 98* | 99* | 100* | 103* | 105* | 104*
O=C(O)Cn1cc(F)c(=O)[nH]c1=O | 0 | . | . | 1 | 0.76 | . | . | . | . | . | .
CCN(CC)c1ccc(/C=N/NC(=S)NCc2ccccc2)c(O)c1 | 15* | 1 | 14* | 12* | . | 9 | 14* | 16 | 9 | 9 | 20
CCCCSC(=S)NC1CCS(=O)(=O)C1 (stereo not given) | -3 | -8 | 4 | -2 | 0.66 | . | . | . | . | . | .
O=C(CSc1nc2ccccc2s1)Nc1ccc(N2CCOCC2)c(Cl)c1 | 12* | -23 | 16* | 21* | 0.66 | 19* | 12* | 16 | 11 | 13 | 24*
Cc1c(Cl)cccc1NC(=S)NCc1ccc(F)cc1 | 1 | -1 | 5 | 4 | 0.68 | . | . | . | . | . | .
O=C(Nc1ccc(F)c(Cl)c1)Nc1ccc(Cl)cn1 | -1 | 0 | 4 | -1 | 0.72 | . | . | . | . | . | .
Nc1nc(=S)c2ncn([C@@H]3O[C@H](CO)[C@@H](O)[C@H]3O)c2[nH]1 | 76* | -25 | 72* | 89* | . | 91* | 63* | 73* | 57* | 75* | 81*
NCCC(=O)NCCc1cnc[nH]1 | 1 | -7 | 2 | -1 | 0.68 | . | . | . | . | . | .
CC(=O)NC(c1ccc2ccccc2c1)c1ccc2cccnc2c1O (stereo not given) | 27* | -7 | 24* | 30* | . | 28* | 22* | 20 | 16* | 20* | 32*
Cc1n[nH]c(=S)n(NC(=O)CC(=O)Nn2c(=S)[nH]nc(C)c2=O)c1=O | 13* | 0 | 16* | 19* | 0.64 | 33* | 15* | 32* | 14* | 15 | 35*
C/C(=N\Nc1ccc2nncn2n1)c1ccccn1 | 27* | . | 32* | 31* | . | 22* | 29* | 19 | 18* | 27* | 21
O=C(Nc1nc2ccccc2s1)c1ccc([N+](=O)[O-])o1 | 6 | -11 | 3 | 5 | 0.66 | . | . | . | . | . | .
CCN1CCN(C(=S)NC(=O)c2cc(OC)c(OC)c(OC)c2)CC1 | 2 | 2 | 2 | 1 | 0.7 | . | . | . | . | . | .
CCn1cc(C(=O)OCC(=O)N(C)Cc2ccccc2)c(=O)c2ccc(C)nc21 | 95* | -1 | 2 | 98* | . | -3 | -1 | -1 | . | . | .
CCCCCCCCN1C(CC(=O)O)c2cc(C(F)(F)F)ccc2S1(=O)=O (stereo not given) | . | . | . | . | 0.65 | . | . | . | . | . | .
CC(=O)NC(c1ccco1)c1cc(F)c2cccnc2c1O (stereo not given) | 1 | -2 | 1 | -2 | 0.69 | . | . | . | . | . | .
CCCCC(=O)NC(c1ccc(N(CC)CC)cc1)c1ccc2cccnc2c1O (stereo not given) | 17* | 1 | 19* | 20* | . | 24* | 17* | 19 | 12* | 14 | 19
O=c1cnnc(N/N=C/c2ccccn2)[nH]1 | 41* | -23 | 42* | 53* | . | 38* | 44* | 34* | 37* | 47* | 47*
SMILES | E coli growth-1 | Tat transport | phage Ecoli inh | AddAB inh | E coli growth-2 | AddAB conf | RecBCD counter | bact viab count | RecBCD conf | Ecoli viability | AddAB counter
CC(=NNC(=O)c1cc(C(C)C)[nH]n1)c1cccs1 | . | . | . | . | 0.67 | . | . | . | . | . | .
CN1CCN(C(c2ccc(Cl)cc2)c2cc(Cl)c3cccnc3c2O)CC1 (stereo not given) | 19* | -8 | 16* | 13* | . | 4 | 9.9* | 3 | 2 | 1 | 3
CCCCC(=O)NC(c1ccccc1)c1ccc2cccnc2c1O (stereo not given) | 31* | -9 | 24* | 26* | . | 27* | 25* | 24 | 12* | 16 | 29*
CCCCC(=O)NC(c1ccccc1Cl)c1ccc2cccnc2c1O (stereo not given) | 28* | -1 | 21* | 19* | . | 22* | 19* | 19 | 14* | 18 | 24*
CCOC(=O)c1c(NC(=O)NN=Cc2ccccc2OCC)sc(C(C)=O)c1C | . | . | . | . | 0.7 | . | . | . | . | . | .
N#C/C(N=Nc1ccccc1O)=N\Nc1ccccc1O | 22* | -3 | 30* | 23* | . | 89* | 27* | 94* | 25* | 25* | 94*
O=c1nc(N/N=C/c2ccccn2)cn[nH]1 | 29* | -26 | 31* | 29* | . | 30* | 31* | 24 | 24* | 32* | 31*
CCN1C(=O)CSC1=Nc1nccs1 | . | . | . | . | 0.77 | . | . | . | . | . | .
O=c1ccc2ccccc2c2ccccc12 | . | . | 0 | . | . | . | . | . | . | . | .
O=c1[nH]c(=O)n([C@H]2C[C@H](O)[C@@H](CO)O2)cc1F | 84* | 45 | 87* | 100* | . | 81* | 69* | 77* | 79* | 79* | 91*
